Compounds with a hit are over-represented: about 3.3% of the library has one in this group of screens.
Efflux pump mplx – inhibitors of Candida antifungal efflux pumps expressed in yeast; S. cerevisiae Candida pump triplex, Nile Red efflux; inhibition, % at 10 µM; actives 0.44% (n = 330,000); AID 485275;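 active means plate passing quality check with inhibition over a set limit, or well fluorescence over plate mean plus 4 SD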;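 further: Nile Red retained in pooled yeast measured as flow cytometry median fluorescence; 0% = buffer negative control and 100% = Enniatin B positive control; higher means more Nile Red kept so more efflux inhibition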
Calb FLC – affects C. albicans growth with fluconazole; actives 0.57% (n = 300,000); growth inhibition, % (no concentration beside the values); C. albicans CaCi-2 (fluconazole-resistant clinical isolate) + fluconazole, Alamar Blue growth, 48 h;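 active means growth inhibition above about 58% in most replicates, limit read from the data, passing the limit was not always enough; inconclusive means exactly half the replicates above a set limit; inactive means most replicates below a set limit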;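 further: all wells also contain fluconazole at 8 µg/ml as a sub-toxic cotreatment; 0% = median of DMSO wells and 100% = median of geldanamycin control wells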
H9c2 protect – protects H9c2 cardiomyocytes from peroxide injury. H2O2 injury protection, ATPLite, 2 h. AID 588492. protection from H2O2 cell death, % at 20 µM. actives 0.63% (n = 360,000);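 active means compounds giving at least 50% protection of heart cells from peroxide-induced death in the single-dose screen, raw or plate-pattern-corrected value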;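 further: 0% = DMSO wells with peroxide and 100% = DMSO wells without peroxide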
PHOSPHO1 inh – PHOSPHO1 (human) inhibition; recombinant PHOSPHO1, absorbance phosphatase assay; actives 1.1% (n = 290,000); Q8TCT1; AID 1565; inhibition, % at 13.3 µM; in the data active means inhibition above about 60%
Target sequence (Q8TCT1 whole entry, looked up): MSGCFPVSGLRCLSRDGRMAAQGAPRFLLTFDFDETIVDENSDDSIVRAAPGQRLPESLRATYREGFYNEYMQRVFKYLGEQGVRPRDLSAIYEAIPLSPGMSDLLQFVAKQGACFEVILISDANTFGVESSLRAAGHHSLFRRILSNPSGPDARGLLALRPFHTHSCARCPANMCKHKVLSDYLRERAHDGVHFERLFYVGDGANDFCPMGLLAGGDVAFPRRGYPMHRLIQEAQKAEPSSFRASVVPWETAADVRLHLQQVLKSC
KCC2 mod – modulates chloride dependent transport by human KCC2; actives 2.2% (n = 190,000); B-score of Tl+ flux slope (higher = more flux/activation; lower = inhibition) at 10 µM; Q9H2X9; KCC2 cells, thallium flux FluoZin-2 fluorescence;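 active means thallium flux slope and its plate-corrected score both differing from the plate sample mean at a set confidence after two filtering rounds, in either direction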;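 further: slope of fluorescence scaled to starting intensity during 10 to 20 s after thallium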
KCC2 sec1 – confirmation of human KCC2 transport modulators. shares compounds with KCC2 mod. HEK293-KCC2, thallium flux, FluoZin2 fluorescence; hits give high values. normalised thallium flux (F/F0 slope) at 10 µM. actives 15% (n = 3,700). AID 1713;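 active means thallium flux slope above the same plate's solvent-only control mean plus 3 SD; inconclusive means the two replicate wells disagree; inactive means no significant difference from solvent-only control wells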
KCC2 bumet counter – bumetanide-insensitive thallium flux in KCC2 cells with ouabain, counter-screen; shares compounds with KCC2 mod; HEK293-KCC2 + bumetanide/ouabain, thallium flux FluoZin2; hits give high values; normalized thallium flux at 10 µM; actives 49% (n = 3,700);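 active means thallium entry rate above the same plate's blocked-transporter control wells by more than 3 SD; inconclusive means the two repeat wells disagree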;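 further: raw slope of fluorescence over initial fluorescence between 10 and 20 s after thallium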
KCC2 sec2 – confirmation of human KCC2 transport modulators; shares compounds with KCC2 mod; HEK293-KCC2, thallium flux FluoZin2 fluorescence; actives lie on both sides; F/F0 rise rate, 10–20 s post-thallium; normalized thallium flux at 10 µM; actives 23% (n = 3,700); AID 1715;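 active means thallium flux slope more than 3 SD above or below the plate's solvent-only control mean, mostly below; inconclusive means the two repeat wells disagreed; inactive means no significant shift from solvent-only controls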;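 further: raw slope with 0.1% DMSO as baseline and bumetanide as block control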
HEK counter1 – parental HEK flux effect, counter-screen. thallium flux rate (normalised fluorescence) at 10 µM. shares compounds with KCC2 mod. actives 46% (n = 3,700). AID 1716. HEK293 parental cells, thallium flux FluoZin2, ouabain; baseline-ratio fluorescence slope, 10–20 s after thallium;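 active means thallium flux rate significantly above the same plate's solvent-only control wells, beyond their mean plus 3 SD; inconclusive means the two replicate wells gave conflicting results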
KCC2 ouabain – KCC2 (human) modulation, ouabain retest; shares compounds with KCC2 mod; HEK293-KCC2, thallium flux FluoZin2 fluorescence; bidirectional: low = inhibitor, high = activator; raw Tl+ flux slope (below DMSO = inhibition, above = activation) at 10 µM; actives 48% (n = 3,700);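 active means thallium flux slope beyond 3 SD from same-plate DMSO control mean in most replicates, usually higher, sometimes lower; inconclusive means repeat tests gave conflicting results; inactive means no significant difference from controls in most replicates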;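 further: slope of initial-normalized fluorescence between seconds 10 and 20 after thallium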
HEK counter2 – acts in parental HEK cells, second KCC2 counter-screen; shares compounds with KCC2 mod; HEK293 parental, thallium flux FluoZin-2 fluorescence slope; thallium flux slope at 10 µM; actives 33% (n = 3,700); AID 1718;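 active means thallium flux slope above the same plate's solvent-control mean plus 3 SD in both duplicate wells; inconclusive means duplicate wells that disagreed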;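 further: run without ouabain in cells lacking the KCC2 cotransporter; slope of fluorescence scaled to its starting value between 10 and 20 s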
Active calls of the source: *; ? = inconclusive; . = not tested or not shown.

SMILES	Efflux pump mplx	Calb FLC	H9c2 protect	PHOSPHO1 inh	KCC2 mod	KCC2 sec1	KCC2 bumet counter	KCC2 sec2	HEK counter1	KCC2 ouabain	HEK counter2
O=C(c1cc2ccccc2cc1O)N1CCN(c2ccc([N+](=O)[O-])cc2)CC1	0	20	-15	.	.	.	.	.	.	.	.
O=C(NC(=S)N1CCc2ccccc21)C1CCC1	0	-1	7	6	14*	0.0082	0.025*	0.033	0.018*	?	0.016*
COc1ccc2c(CC(=O)N3CCN(S(=O)(=O)c4ccc(F)cc4)CC3)coc2c1	0	.	2	.	.	.	.	.	.	.	.
COc1ccc(CNC(=O)c2cc3c(C)nc4ccccc4c3o2)c(OC)c1	0	-7	-30	-2	-0.3	.	.	.	.	.	.
CCOC(=O)c1ccc2c(c1)n(CC)c(C)[n+]2CC	0	-8	2	19	.	.	.	.	.	.	.
O=C(NCC1CCCN(C(=O)c2cccnc2)C1)c1ccc(-c2ccccc2)cc1 (centres undefined)	0	-21	6	33	-7.6*	0.009	0.007	0.027*	0.0045	0.016*	0.011
CC(CCc1ccccc1)NC(=O)CN1CCN(Cc2ccccc2)C1=O (centres undefined)	0	8	1	13	-2	.	.	.	.	.	.
COc1ccc(C(=O)NCC(=O)OCc2nc(N)nc(Nc3ccccc3C)n2)cc1	0	.	3	.	.	.	.	.	.	.	.
CCOc1ccc(NC(=O)c2ccccc2OC)cc1	0	17	-13	-4	-4.7*	0.0077	0.0051	0.03	0.0084	0.019	0.012
Cc1nn(CC(=O)NCCN2CCCCC2C)c(=O)c2cc(-c3ccccc3)nn12 (centres undefined)	0	5	0	12	.	.	.	.	.	.	.
Oc1ccccc1/C=N/Nc1nc2ccccc2o1	0	8	8	-129	7.2*	0.0064	0.012*	0.034	0.012*	?	0.016*
Clc1cccc(-c2cccc3nccn23)c1Cl	.	.	-15	.	.	.	.	.	.	.	.
CCc1ccccc1Nc1nc(N)nc(COC(=O)c2cccn2C)n1	0	-21	7	22	-5.6*	0.0064	0.0035	0.028	0.0071	0.016	0.0096
Cc1cccc(NC(=S)NNC(=O)c2csc(C)c2)c1	0	0	-9	4	4.5*	?	0.019*	0.035	0.017*	?	0.019*
CCN(CC)S(=O)(=O)c1cccc(-c2nnc(SCc3nnc(-c4cccs4)o3)n2N)c1	0	6	6	39	-2.2	.	.	.	.	.	.
O=C(Nc1ccc(Nc2ccccc2)cc1)c1ccc(Br)o1	0	-1	-16	7	-5.7*	?	0.0048	0.03	0.0067	0.013*	?
COC(=O)CCN(C(=O)c1ccc(OC(C)=O)cc1)c1ccccn1	0	16	11	15	-3.8*	0.016	0.005	0.027	0.0076	0.016	0.011
COc1ccccc1C(=O)NNC(=O)C(=O)NC(C)(C)C	0	-19	7	-15	34*	0.0057	0.042*	0.044*	0.03*	0.043*	0.029*
CCN(CC)c1ccc(NC(=S)NC(=O)c2ccco2)cc1	0	-12	-13	19	69*	0.043*	0.17*	?	?	0.12*	?

From PubChem
